Measurements reported in PubChem BioAssay AID1347056 (Sanford-Burnham Center for Chemical Genomics, 2019).
Hit rate of the full screen: of about 360,000 compounds, about 3,600 (1%) were called active. The sample holds actives, similar compounds and a random draw of the others, so the mix is not that of the screen. A number with no mark means an inactive call.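 The calls were made as follows: active = compounds whose plate-normalised and pattern-corrected inhibition of the luciferase reporter signal at the single screening dose is 50% or more; inactive = the rest.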

experiment: TROY pathway blockers in reporter cells – Q293 LMP1-TROYcd cells, NF-kB luciferase, uHTS, primary screen (AID 1347056); conditions: 4 h, at 10 µM, stronger effect = higher value

**Q.** With `CCOC(=O)c1c(N)n(Cc2ccccc2)c2nc3ccccc3nc12` as the compound, how does the inhibition read?
**A.** 51.6% (active)

**Q.** With `COc1cc(Cn2c(N)c(C(=O)NCc3ccco3)c3nc4ccccc4nc32)cc(OC)c1OC` as the compound, how does the inhibition read?
**A.** 13.5%

**Q.** With `COc1ccc(-c2nn(CCC#N)cc2C(=O)O)cc1` as the compound, how does the inhibition read?
**A.** -1.21%

**Q.** Which inhibition does the source give for `CCOC(=O)c1cccc(C2=C(CNC(=O)c3ccncc3)[C@H]3CC[C@@H](C2)N3Cc2ccccc2)c1` here?
**A.** -20.1%

**Q.** With `O=C(CCCn1c(=O)[nH]c2cc(Cl)ccc2c1=O)N1CCC2(CC1)OCCO2` as the compound, how does the inhibition read?
**A.** 7.33%

**Q.** Which inhibition does the source give for `COc1ccc(-n2nnnc2C(c2cccc3ccccc23)N2CCC(n3c(=O)[nH]c4ccccc43)CC2)cc1` (stereo not given) here?
**A.** 27.6%

**Q.** With `Cc1nc2nc(C)c(CCC(=O)N3CCC4(CC3)OCCO4)c(C)n2n1` as the compound, how does the inhibition read?
**A.** 3.18%

**Q.** For `CCn1cc(CN2CCCC(C(=O)c3cccc(C(F)(F)F)c3)C2)cn1` (stereo not given), which inhibition is on record?
**A.** 10.1%

**Q.** For `COc1cc(C(c2c(O)c3ccccc3oc2=O)c2c(C)n(C)n(-c3ccccc3)c2=O)ccc1O` (stereo not given), which inhibition is on record?
**A.** -7.22%

**Q.** For `CCOC(=O)C1SC2(C(F)(F)C(F)F)CC1(O)c1c(c(OC)c3occc3c1OC)O2` (stereo not given), which inhibition is on record?
**A.** -1.26%

**Q.** Which inhibition does the source give for `NCCc1c[nH]c2ccc(O)cc12` here?
**A.** 13%

**Q.** Which inhibition does the source give for `CNC(=O)Nc1ccc(C(O)(C(=O)OC)C(F)(F)F)cc1` (stereo not given) here?
**A.** -7.62%

**Q.** Which inhibition does the source give for `CNCC(O)c1cc(F)c(OCc2ccccc2)c(OCc2ccccc2)c1F` (stereo not given) here?
**A.** 8.14%

**Q.** For `CCOC(=O)[C@]12Cc3ccccc3[C@H]1N(C1CCCCC1)C(=O)c1cc(OC)ccc12`, which inhibition is on record?
**A.** 36.6%

**Q.** With `CCCCCCCCCCCCn1ccc(=N)cc1` as the compound, how does the inhibition read?
**A.** 64% (active)

**Q.** Which inhibition does the source give for `Cc1ccc(C2CN(C)CC2C(=O)c2ccc(F)cc2)cc1` (stereo not given) here?
**A.** 57.6% (active)

**Q.** Which inhibition does the source give for `O=C(Nc1cccc2ccccc12)N1CCC2(CC1)OCCO2` here?
**A.** 38.5%

**Q.** With `CN1CCC(OC(=O)c2cccc(F)c2)CC1` as the compound, how does the inhibition read?
**A.** -37.5%

**Q.** Which inhibition does the source give for `CCOC(=O)C(O)(c1ccc(N)c(OC)c1)C(F)(F)F` (stereo not given) here?
**A.** 7.19%

**Q.** For `CCC(C)(O)C(=O)OC1C(=O)OC2CC3C(C)=CC(=O)C(O)C3(C)C3C4(O)OCC23C1C(C)C4O` (stereo not given), which inhibition is on record?
**A.** 83.5% (active)

**Q.** With `CC1CCC(N(C)C2CCN(C)CC2)CC1` (stereo not given) as the compound, how does the inhibition read?
**A.** 18.6%

**Q.** For `Cc1ccc(OC(=O)N(C)C[C@@H]2OCc3cnnn3CCCC(=O)N([C@H](C)CO)C[C@@H]2C)cc1`, which inhibition is on record?
**A.** 0.42%

**Q.** Which inhibition does the source give for `CC(=O)Nc1ccccc1C(=O)OCC(=O)c1cccc2ccccc12` here?
**A.** -7.86%

**Q.** With `CC(C)c1ccc(OCC(=O)N2CCCN(C)CC2)cc1` as the compound, how does the inhibition read?
**A.** -4.27%

**Q.** For `CC(=O)Nc1ccc(C(=O)C(Cc2ccccc2)N(C)C)cc1` (stereo not given), which inhibition is on record?
**A.** 0.62%

**Q.** Which inhibition does the source give for `O=c1[nH]c2ccccc2n1C1CCN(C(c2ccccc2)c2nnnn2Cc2ccccc2)CC1` (stereo not given) here?
**A.** 18.3%

**Q.** With `COc1ccc(C(=O)C2CN(C)CC2C(=O)c2ccc(OC)cc2)cc1` (stereo not given) as the compound, how does the inhibition read?
**A.** -76.8%

**Q.** For `O=c1[nH]c2ccccc2n1C1CCN(C(c2ccnc3ccccc23)c2nnnn2Cc2ccccc2)CC1` (stereo not given), which inhibition is on record?
**A.** 73.9% (active)

**Q.** Which inhibition does the source give for `CC(=O)OC1C2(CC3N4C(=O)C5(CO)SSC4(CC31O)C(=O)N5C)OC(C)C(C)(C)C2=O` (stereo not given) here?
**A.** 64.8% (active)

**Q.** For `CCCCCCN=C(CC)c1c(O)n(CCCC)c(=O)[nH]c1=O`, which inhibition is on record?
**A.** 17.9%

**Q.** Which inhibition does the source give for `COc1cccc(-c2nc3ccc(N4CCN(C)CC4)cc3[nH]2)c1` here?
**A.** 79.8% (active)

**Q.** With `CCN1c2nc3c(C)cccn3c(=O)c2CC2(C(=O)N(C)C(=O)N(C)C2=O)C1C` (stereo not given) as the compound, how does the inhibition read?
**A.** -6.84%

**Q.** For `Cc1ccc(C)c(NC2=NCCCS2)c1`, which inhibition is on record?
**A.** 1.74%

**Q.** For `CN(C)CC1Oc2ccccc2OC1(O)c1ccccc1` (stereo not given), which inhibition is on record?
**A.** 1.73%

**Q.** For `Cn1cc(C(=O)OCC(=O)N2CCCC2)c2ccccc21`, which inhibition is on record?
**A.** 8.39%
